Results published in ChEMBL document CHEMBL3988442, “University of Dundee, Small-Polar-MMV Screening Library” (2021).
For some assays here: Entries with a potency or affinity are not part of this list.

Key:
Set-up in all cases: scale not given: direction of the effect not stated beside the values
[1] = biological target: Protein translocase subunit SecA (Escherichia coli (strain K12)) (UniProt P10408); experiment: Assay to Identify E. coli SecA ATPase Inhibitors; type: functional; conditions: 30 µM
Chain of Protein translocase subunit SecA (Escherichia coli (strain K12)) (P10408 whole entry): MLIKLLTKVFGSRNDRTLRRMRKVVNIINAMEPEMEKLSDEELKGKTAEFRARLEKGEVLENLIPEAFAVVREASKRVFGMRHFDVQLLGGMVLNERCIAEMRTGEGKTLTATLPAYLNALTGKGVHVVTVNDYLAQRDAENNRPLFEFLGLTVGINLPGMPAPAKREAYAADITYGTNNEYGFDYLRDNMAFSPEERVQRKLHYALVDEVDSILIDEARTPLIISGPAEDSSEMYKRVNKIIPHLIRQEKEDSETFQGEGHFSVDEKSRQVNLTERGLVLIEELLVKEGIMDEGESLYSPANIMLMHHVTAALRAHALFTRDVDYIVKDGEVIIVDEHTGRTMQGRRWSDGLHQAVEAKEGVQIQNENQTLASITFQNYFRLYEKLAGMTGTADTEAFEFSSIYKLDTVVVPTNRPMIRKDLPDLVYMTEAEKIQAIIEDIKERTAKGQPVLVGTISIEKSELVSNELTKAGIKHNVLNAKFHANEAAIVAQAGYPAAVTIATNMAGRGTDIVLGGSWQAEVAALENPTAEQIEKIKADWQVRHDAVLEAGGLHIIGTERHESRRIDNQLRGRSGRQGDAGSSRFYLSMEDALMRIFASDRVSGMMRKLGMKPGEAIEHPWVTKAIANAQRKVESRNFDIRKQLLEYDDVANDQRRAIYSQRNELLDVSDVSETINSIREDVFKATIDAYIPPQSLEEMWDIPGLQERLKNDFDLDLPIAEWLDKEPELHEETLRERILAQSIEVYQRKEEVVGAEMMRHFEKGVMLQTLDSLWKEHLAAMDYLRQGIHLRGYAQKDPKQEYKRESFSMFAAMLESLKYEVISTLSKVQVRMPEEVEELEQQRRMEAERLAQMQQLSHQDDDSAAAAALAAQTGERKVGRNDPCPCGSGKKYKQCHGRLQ

[2] = biological target: T1, Ubiquitin-activating enzyme e1, putative (Leishmania donovani (strain BPK282A1)) (UniProt E9BSI1); experiment: Leishmania donovani Ubiquitin Activating Enzyme (LdE1); type: functional; conditions: 30 µM
T1 sequence (whole entry): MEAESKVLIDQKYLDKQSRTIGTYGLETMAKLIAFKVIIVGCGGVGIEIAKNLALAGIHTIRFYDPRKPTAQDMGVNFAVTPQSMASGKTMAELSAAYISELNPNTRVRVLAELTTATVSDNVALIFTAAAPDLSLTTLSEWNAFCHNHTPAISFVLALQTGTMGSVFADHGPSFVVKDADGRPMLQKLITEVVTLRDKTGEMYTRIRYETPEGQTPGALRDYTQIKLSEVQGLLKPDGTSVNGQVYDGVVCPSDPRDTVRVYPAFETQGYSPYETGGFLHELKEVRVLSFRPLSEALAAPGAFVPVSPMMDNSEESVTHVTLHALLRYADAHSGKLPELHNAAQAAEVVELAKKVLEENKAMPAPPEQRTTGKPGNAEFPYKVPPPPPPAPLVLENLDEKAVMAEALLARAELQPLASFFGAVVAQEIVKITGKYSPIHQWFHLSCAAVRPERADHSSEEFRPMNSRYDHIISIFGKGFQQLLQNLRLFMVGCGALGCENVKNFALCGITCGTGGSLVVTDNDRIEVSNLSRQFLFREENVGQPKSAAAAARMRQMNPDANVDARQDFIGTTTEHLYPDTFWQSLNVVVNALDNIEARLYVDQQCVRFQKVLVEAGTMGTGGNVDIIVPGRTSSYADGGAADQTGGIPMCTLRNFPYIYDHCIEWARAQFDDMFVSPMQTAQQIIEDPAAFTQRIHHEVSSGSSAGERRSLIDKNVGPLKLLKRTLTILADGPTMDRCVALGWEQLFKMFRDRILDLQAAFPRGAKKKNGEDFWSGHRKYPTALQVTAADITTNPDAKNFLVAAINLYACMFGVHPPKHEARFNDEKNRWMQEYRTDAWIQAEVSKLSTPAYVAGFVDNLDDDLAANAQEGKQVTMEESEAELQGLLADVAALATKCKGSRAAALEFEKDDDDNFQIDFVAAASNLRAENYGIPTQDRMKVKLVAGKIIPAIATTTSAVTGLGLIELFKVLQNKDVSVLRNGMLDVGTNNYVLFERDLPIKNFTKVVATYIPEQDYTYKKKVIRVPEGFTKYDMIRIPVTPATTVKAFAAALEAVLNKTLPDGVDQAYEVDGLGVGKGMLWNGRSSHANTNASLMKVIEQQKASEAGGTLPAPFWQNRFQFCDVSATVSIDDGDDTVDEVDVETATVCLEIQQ

[3] = biological target: AMP-activated protein kinase, AMPK (Homo sapiens) (UniProt P54646+O43741+P54619+Q9UGJ0+Q9Y478+Q13131+Q9UGI9); experiment: AMP-dependent Kinase enzyme assay. An in vitro enzyme assay that detects ADP turnover that is directly proportional to AMPK activity. This uses naive AMPK that is activated during the assay with MK-8722; type: functional; conditions: 30 µM
[4] = biological target: Sialic acid-binding Ig-like lectin 9 (Homo sapiens) (UniProt Q9Y336); experiment: Hs-Siglec9 ALPHAscreen SOP 20170721; conditions: 10 µM
Chain of Sialic acid-binding Ig-like lectin 9 (Homo sapiens) (Q9Y336 whole entry): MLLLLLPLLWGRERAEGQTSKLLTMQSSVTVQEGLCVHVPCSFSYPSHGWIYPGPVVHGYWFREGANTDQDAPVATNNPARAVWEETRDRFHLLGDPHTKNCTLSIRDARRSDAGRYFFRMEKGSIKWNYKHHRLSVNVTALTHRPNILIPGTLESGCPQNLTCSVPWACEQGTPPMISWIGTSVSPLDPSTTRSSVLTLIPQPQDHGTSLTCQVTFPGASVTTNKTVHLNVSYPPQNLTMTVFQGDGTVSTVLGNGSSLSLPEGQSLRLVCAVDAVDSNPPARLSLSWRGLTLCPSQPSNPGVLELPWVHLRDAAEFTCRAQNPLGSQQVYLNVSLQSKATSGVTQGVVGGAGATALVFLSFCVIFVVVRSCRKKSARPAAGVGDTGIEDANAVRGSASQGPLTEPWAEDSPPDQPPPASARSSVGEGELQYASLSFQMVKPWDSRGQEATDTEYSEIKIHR

Trypanosoma cruzi = experiment: Trypanosoma cruzi phosphomannomutase and mannose-1-phosphate guanylyltransferase assay; type: functional; conditions: 10 µM
[5] = biological target: T2, Arginase-2, mitochondrial (Homo sapiens) (UniProt P78540); experiment: in vitro enzyme assay to detect the production of urea directly proportional to the activity of Arginase II; type: functional; conditions: 33.3 µM; further: in the data most compounds retested in dose-response had high values
T2 sequence (whole entry): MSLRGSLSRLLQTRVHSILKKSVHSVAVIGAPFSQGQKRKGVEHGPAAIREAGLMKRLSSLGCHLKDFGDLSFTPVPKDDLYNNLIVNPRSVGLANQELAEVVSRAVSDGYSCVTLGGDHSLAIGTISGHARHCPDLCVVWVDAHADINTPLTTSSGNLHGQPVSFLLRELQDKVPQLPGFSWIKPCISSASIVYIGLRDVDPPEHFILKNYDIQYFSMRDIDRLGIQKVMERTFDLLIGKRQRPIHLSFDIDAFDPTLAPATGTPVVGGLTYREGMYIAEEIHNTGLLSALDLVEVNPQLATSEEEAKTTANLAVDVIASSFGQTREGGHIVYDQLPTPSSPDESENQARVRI

[6] = biological target: T3, Proteasome subunit beta (Trypanosoma cruzi) (UniProt O96673); experiment: Trypanosoma cruzi proteasome chymotrypsin-like activity (TcProtChymo) assay.; further: in the data most compounds retested in dose-response had high values; type: functional; conditions: 9.37 µM
T3 sequence (whole entry): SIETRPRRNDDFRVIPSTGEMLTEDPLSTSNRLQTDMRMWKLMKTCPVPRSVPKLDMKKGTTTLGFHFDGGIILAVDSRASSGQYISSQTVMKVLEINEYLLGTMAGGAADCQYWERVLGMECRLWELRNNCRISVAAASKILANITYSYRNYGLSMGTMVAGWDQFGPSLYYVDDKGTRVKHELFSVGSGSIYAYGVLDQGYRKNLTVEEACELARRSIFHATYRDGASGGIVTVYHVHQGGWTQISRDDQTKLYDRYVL

Homo sapiens = species: Homo sapiens; experiment: To identify inhibition of the IFN signalling (Jak-Stat) pathway via expression of an eGFP reporter gene under the control of an IFN-stimulated response element (ISRE) containing MxA promoter.; type: functional; conditions: 30 µM
[7] = biological target: T4, Tyrosyl-tRNA synthetase, putative (Trypanosoma cruzi (strain CL Brener)) (UniProt Q4DSP6); experiment: Trypanosoma cruzi tyrosyl tRNA synthetase (TcYRS) _High Tyrosine SOP; type: functional; conditions: 30 µM; further: in the data most compounds retested in dose-response had high values
T4 sequence (whole entry): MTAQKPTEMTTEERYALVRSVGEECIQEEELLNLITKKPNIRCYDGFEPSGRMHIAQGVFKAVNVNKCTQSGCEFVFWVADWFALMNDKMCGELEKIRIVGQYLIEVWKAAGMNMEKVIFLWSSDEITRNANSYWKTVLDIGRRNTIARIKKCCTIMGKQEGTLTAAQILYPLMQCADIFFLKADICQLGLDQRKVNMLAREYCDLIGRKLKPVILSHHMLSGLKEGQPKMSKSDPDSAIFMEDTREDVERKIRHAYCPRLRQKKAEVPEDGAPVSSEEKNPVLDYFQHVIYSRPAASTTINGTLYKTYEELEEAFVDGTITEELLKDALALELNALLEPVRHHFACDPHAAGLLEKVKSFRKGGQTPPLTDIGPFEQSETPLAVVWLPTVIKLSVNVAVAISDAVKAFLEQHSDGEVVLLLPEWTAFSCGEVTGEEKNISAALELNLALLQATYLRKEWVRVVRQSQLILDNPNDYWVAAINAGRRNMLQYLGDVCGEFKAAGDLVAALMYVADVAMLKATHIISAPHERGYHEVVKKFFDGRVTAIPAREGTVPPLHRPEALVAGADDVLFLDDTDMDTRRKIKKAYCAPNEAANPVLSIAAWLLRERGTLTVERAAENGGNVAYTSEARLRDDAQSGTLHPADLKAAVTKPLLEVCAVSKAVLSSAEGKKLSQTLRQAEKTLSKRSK

[8] = biological target: T4, Tyrosyl-tRNA synthetase, putative (Trypanosoma cruzi (strain CL Brener)); experiment: Trypanosoma cruzi tyrosyl tRNA synthetase (TcYRS) SOP; type: functional; conditions: 30 µM
[9] = biological target: Chromo domain-containing protein 1 (Saccharomyces cerevisiae (strain ATCC 204508 / S288c) (Baker's yeast)) (UniProt P32657); experiment: ScCHD-1 Enzyme Inhibition Assay; type: functional; conditions: 30 µM; further: in the data most compounds retested in dose-response had high values
Chain of Chromo domain-containing protein 1 (Saccharomyces cerevisiae (strain ATCC 204508 / S288c) (Baker's yeast)) (P32657 whole entry, the tested form may be a part): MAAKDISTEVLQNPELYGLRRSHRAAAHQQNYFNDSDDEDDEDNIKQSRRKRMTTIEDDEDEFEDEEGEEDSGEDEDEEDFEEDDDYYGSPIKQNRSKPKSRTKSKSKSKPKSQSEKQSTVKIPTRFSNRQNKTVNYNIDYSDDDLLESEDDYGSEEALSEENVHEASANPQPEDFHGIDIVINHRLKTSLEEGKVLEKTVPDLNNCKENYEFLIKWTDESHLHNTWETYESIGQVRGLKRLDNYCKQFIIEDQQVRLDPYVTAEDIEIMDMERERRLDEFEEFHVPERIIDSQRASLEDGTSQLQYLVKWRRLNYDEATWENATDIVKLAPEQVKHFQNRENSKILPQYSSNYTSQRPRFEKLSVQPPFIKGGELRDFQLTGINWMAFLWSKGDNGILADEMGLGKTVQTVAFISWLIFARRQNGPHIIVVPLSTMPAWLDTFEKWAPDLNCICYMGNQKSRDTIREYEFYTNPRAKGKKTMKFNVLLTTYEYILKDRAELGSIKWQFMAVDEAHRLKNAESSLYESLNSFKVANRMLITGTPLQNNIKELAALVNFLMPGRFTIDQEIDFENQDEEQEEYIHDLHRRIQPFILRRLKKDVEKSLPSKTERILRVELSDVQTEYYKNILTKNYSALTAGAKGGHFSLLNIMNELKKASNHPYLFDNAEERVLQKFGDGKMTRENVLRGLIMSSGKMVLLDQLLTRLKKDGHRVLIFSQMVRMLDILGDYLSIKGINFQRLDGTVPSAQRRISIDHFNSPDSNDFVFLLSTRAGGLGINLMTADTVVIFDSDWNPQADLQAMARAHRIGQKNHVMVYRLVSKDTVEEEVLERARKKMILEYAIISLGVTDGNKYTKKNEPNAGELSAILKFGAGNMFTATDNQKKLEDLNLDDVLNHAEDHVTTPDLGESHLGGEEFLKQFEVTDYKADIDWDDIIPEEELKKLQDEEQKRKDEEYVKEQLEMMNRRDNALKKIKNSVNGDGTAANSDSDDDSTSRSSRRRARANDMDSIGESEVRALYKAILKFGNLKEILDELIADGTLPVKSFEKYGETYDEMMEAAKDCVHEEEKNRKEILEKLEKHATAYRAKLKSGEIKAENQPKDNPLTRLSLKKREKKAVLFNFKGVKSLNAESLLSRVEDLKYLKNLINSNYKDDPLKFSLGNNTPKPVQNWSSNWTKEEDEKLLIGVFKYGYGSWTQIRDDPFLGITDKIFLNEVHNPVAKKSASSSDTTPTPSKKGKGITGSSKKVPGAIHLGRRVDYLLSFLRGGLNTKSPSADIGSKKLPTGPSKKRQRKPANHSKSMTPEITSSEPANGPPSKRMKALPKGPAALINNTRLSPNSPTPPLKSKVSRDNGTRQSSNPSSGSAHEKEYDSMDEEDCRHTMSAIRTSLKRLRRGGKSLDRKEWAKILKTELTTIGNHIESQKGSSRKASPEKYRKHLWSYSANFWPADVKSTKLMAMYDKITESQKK

Row | SMILES | Percent Effect [1] [%] | Percent Effect [2] [%] | Percent Effect [3] [%] | Percent Effect [4] [%] | Percent Effect (Trypanosoma cruzi) [%] | Percent Effect [5] [%] | Percent Effect [6] [%] | Percent Effect (Homo sapiens) [%] | Percent Effect [7] [%] | Percent Effect [8] [%] | Percent Effect [9] [%]
1 | CC(C)c1nc(C(=O)N2CCCC(n3cncn3)C2)c[nH]1 (stereo unspecified) | -4.19 | 11.4 | 3.03 | 3.06 | -0.308 | 0.215 | 12.9 | 20.5 | 4.17 | 15.2 | -17
2 | O=C(CSc1ncccn1)N1C[C@H]2CC[C@@H]1CN(Cc1ccncc1)C2 | -4.87 | 11 | -5.51 | 21 | 6.46 | 8.64 | 12.9 | -3.77 | 5.38 | 7.5 | -3.96
3 | O=C(NCCn1ccnc1)NCC(c1ccco1)N1CCCCC1 (stereo unspecified) | -3.12 | 2.6 | 4.65 | 2.57 | -4.41 | 1.9 | 3.64 | 13.9 | 2.86 | 2.35 | -18.2
4 | N#CCCN(C(=O)CN1CCCC1C1CCCCC1)c1ccccc1 (stereo unspecified) | -2.43 | 0 | -4.92 | 3.65 | -1.56 | 2.5 | 15.1 | 17.1 | 12.9 | 8.54 | 0.924
5 | Cc1nc(C)n(CC2CCCCN2Cc2ncc(C(C)(C)C)o2)n1 (stereo unspecified) | -2.22 | 31.2 | -8 | -3.37 | 5.62 | -2.13 | 19.1 | 10.5 | 7.77 | 24.4 | -10.7
6 | CC(C)c1cc(NCC(O)c2ccc(F)cc2)n2nccc2n1 (stereo unspecified) | -2.04 | 2.7 | 10.8 | 1.77 | 1.35 | -4.29 | 3.97 | 38.1 | 2.65 | 7.32 | 4.86
7 | Cc1nc(CN(C)C(=O)Nc2cnn(CC3CCCO3)c2)cs1 (stereo unspecified) | -3.47 | -5.41 | -27.6 | 1.65 | -0.965 | 0.952 | 5.86 | 15 | -6.88 | -9.76 | 0.495
8 | Cc1cccc(CN2C[C@@H]3COC[C@]3(COc3ccc(C#N)cn3)C2)n1 | -2.98 | -8.22 | -1.47 | 2.28 | 10.1 | -1.2 | 3.34 | 4.74 | 0 | 8.64 | -0.121
9 | Cc1cc(C)n(Cc2cccc(C(=O)NCCN3CCOCC3)c2)n1 | 6.23 | 5.2 | -1.94 | 1.34 | -6.59 | -6.9 | 24.3 | 9.8 | 5.38 | 16.1 | -2.63
10 | Cc1nccn1C1CCCN(C(=O)c2ccc3c(c2)COC3)C1 (stereo unspecified) | -0.738 | -2.7 | -1 | 7.4 | 3.44 | 0.554 | -5.39 | -3.77 | 4.95 | 13.4 | -0.0787
11 | CC(Cn1ccnc1)NC(=O)N1CCN(Cc2cccnc2)CC1 (stereo unspecified) | -5 | 18.4 | -6.12 | 5.79 | 8.46 | -3.83 | 11.5 | 4.46 | 7.35 | 19.5 | -10.3
12 | COCCO[C@H]1CCN(C(=O)C2CCOCC2)[C@H]1Cc1ccncc1 | -1.4 | 16 | -6.31 | -6.51 | -3.94 | -1.17 | 9.6 | 16.1 | 2.13 | 6.41 | -2.62
13 | Cc1ccccc1CNC(=O)CN1CCN(Cc2nccn2C)CC1 | -1.84 | 21.6 | -6.67 | 6.22 | 2.74 | -10.8 | 18.4 | 2.02 | 8.37 | 25.9 | -9.21
14 | COc1cc(C(=O)N2CCCC(CNS(C)(=O)=O)C2)cc(OC)c1C (stereo unspecified) | -5.54 | 13.5 | 77.8 | -1.48 | 2.74 | 0.802 | 1.26 | 11 | 7.39 | 16.1 | -4.09
15 | Cc1ccc(C(=O)N2CCN(S(C)(=O)=O)CC2)cc1N1CCNC1=O | -5.92 | 8 | 3.73 | 15.8 | 2.24 | 5.73 | 15.5 | 16.6 | 6.01 | 11.1 | -6.07
16 | N#CCCCS(=O)(=O)N1CCCC1CC(=O)c1cccs1 (stereo unspecified) | -2.19 | 2.7 | -3.83 | 2.31 | -1.93 | -3.81 | 3.1 | -1.42 | -0.529 | -4.88 | -0.34
